# Screen size: about 290,000 compounds; about 3,000 (1%) were called active. Cut-off read from the data, not from the text of the source: active = inhibition mostly above about 36% (no sharp cut-off); inactive = mostly below about 34%. What follows is part of a selection rich in actives, with near analogues and random picks from the rest.
# Assay: NOD1 signaling inhibitors, primary screen, cell-based, luminescence, uHTS (AID 1578);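 note: HEK-293T reporter cells stimulated with the NOD1 agonist gamma-tri-DAP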
# Conditions: NOD1-driven NF-kB luciferase reporter cells, at 4 µM, hits give high values
row,SMILES,inhibition
1,O=C(Nc1nc(-c2ccc3c(c2)OCO3)cs1)C1CC1,-36.4% (inactive)
2,O=C(CCCCn1c(=O)[nH]c2ccccc2c1=O)NCCC1=CCCCC1,-3.1% (inactive)
3,O=C(O)c1cccc(N/N=C/c2ccc(-c3ccccc3)cc2)c1,3.6% (inactive)
4,O=C(CCl)N(C/C=C/c1ccccc1)c1ccc2c(c1)OCCO2,54.1% (active)
5,COc1ccc(NC(=O)c2cc([N+](=O)[O-])ccc2N2CCCCC2)cc1,-27.2% (inactive)
6,S=C(NCc1ccccc1)Nc1cccc2cnccc12,41.4% (inactive)
7,CC(C)Cc1nnc(NC(=O)CCC(=O)NC2CCCc3ccccc32)s1 (stereo unspecified),-25.2% (inactive)
8,O=C(CSc1nc2c(cnn2-c2ccc(F)cc2)c(=O)[nH]1)N1CCCc2ccccc21,4.3% (inactive)
9,Nc1[nH]nc2nc3ccccc3cc12,-21.2% (inactive)
10,O=C(CSc1nnc(NC2CCCCC2)s1)Nc1ccc2c(c1)C(=O)c1ccccc1C2=O,-43.3% (inactive)
11,CCn1c(SCC(=O)NC2CCCCC2)nnc1-c1ccccn1,2.9% (inactive)
12,COc1ccc(C(=O)NCCNc2ccc([N+](=O)[O-])cc2)cc1,-51.3% (inactive)
13,O=C(O)CCC(=O)Nc1cccc(-c2nnc(-c3ccccc3)o2)c1,15.5% (inactive)
14,Cc1noc(C)c1COC(=O)[C@@H](NC(=O)c1ccccc1Cl)C(C)C,-17.3% (inactive)
15,COc1cccc(CNC(=O)COc2ccc(C(=O)c3ccccc3)cc2)c1,4% (inactive)
16,COc1cccc(CNC(=O)N2CCN(S(=O)(=O)c3ccc(Cl)cc3)CC2)c1,12.4% (inactive)
17,COc1ccc(C(=O)CC(=O)Nc2ccc([N+](=O)[O-])cc2)cc1,-14.5% (inactive)
18,COc1cccc(C2CC(c3ccc(Cl)cc3)Nc3nc(N)nn32)c1 (stereo unspecified),13.7% (inactive)
19,COC(=O)C1=C(CSc2nc3ccccc3s2)NC(=O)NC1c1ccc(F)cc1 (stereo unspecified),-25.4% (inactive)
20,O=C(NCc1ccc2c(c1)OCO2)Nc1ccc([N+](=O)[O-])cc1,-44.5% (inactive)
21,CCCCNC(=O)[C@H](Cc1c[nH]c2ccccc12)NC(=O)c1ccccc1Cl,-18.4% (inactive)

row,SMILES,inhibition
1,O=C(CSCC(=O)Nc1ccccc1)N/N=C/c1c(O)ccc2ccccc12,86.4% (active)
2,CCc1ccc(CNC(=O)c2ccc(NC(=O)C3=CSCCO3)cc2)cc1,-44.5% (inactive)
3,CNC(=O)c1ccccc1S(=O)c1ccccc1COC(C)=O (stereo unspecified),-5.2% (inactive)
4,Cc1cccc2nc(CSc3nc4[nH]ncc4c(=O)n3-c3ccccc3Cl)cc(=O)n12,6.5% (inactive)
5,CC(=O)OC1CCC(OC(C)=O)c2c1n([O-])c(C)c(C)[n+]2=O (stereo unspecified),79.5% (active)
6,Cc1ccc(C2=[N+]([O-])C3(CCCCC/C3=N\O)N(O)C2(C)C)o1 (stereo unspecified),14.4% (inactive)
7,COc1ccccc1CNc1nc(C)c(C(C)=O)s1,12.6% (inactive)
8,O=CN1CCN(C(=O)c2ccc(-c3nc4ccccc4s3)s2)CC1,-25.6% (inactive)
9,C[C@@H]1CC=C[C@H]2[C@H]1C(=O)N(Cc1ccccc1)[C@H]2c1ccc(-c2ccoc2)cc1F,-2.6% (inactive)
10,Cc1cc(NC(=O)C(C)SCC(=O)N(C)CC(=O)Nc2ccc(Br)cc2C)no1 (stereo unspecified),-22.8% (inactive)
11,CCOCCn1c(=NC(=O)/C=C/c2ccccc2Cl)sc2cc(NC(C)=O)ccc21,18.1% (inactive)
12,CCC(=O)Nc1nc2ccccc2n1Cc1ccccc1,23.4% (inactive)
13,COCCN(Cc1cc2cc(C)ccc2n2nnnc12)C(=S)Nc1ccc(C)cc1,10.5% (inactive)
14,COCCCN=C1NN=C(c2cc(C)n(Cc3ccccc3Cl)c2C)CS1,-46.7% (inactive)
15,O=[N+]([O-])c1cc(S(=O)(=O)N2CCCC2)ccc1N/N=C1/CCCc2ccccc21,13.3% (inactive)
16,COc1ccccc1N=Nc1ccc(O)c2ncccc12,-11.7% (inactive)
17,c1ccc(-c2csc3ncnc(NCC4COc5ccccc5O4)c23)cc1 (stereo unspecified),75.2% (active)
18,Cc1ccc(C(=O)COC(=O)c2cc(Cl)nc3ccccc23)cc1C,-37.6% (inactive)
19,CCOC(=O)N1CCN(Cc2cc(Cl)c3cccnc3c2O)CC1,-1.5% (inactive)
20,Cn1c(N)c(C(=O)COC(=O)c2ccc(Cl)c(S(=O)(=O)N3CCCC3)c2)c(=O)n(C)c1=O,14.5% (inactive)
21,COc1cccc(-c2nn3c(-c4cccc(C)c4)nnc3s2)c1,-87.2% (inactive)

row,SMILES,inhibition
1,Cc1ccc(S(=O)(=O)NC(=NC2CCCCC2)c2ccc(F)cc2)cc1,-31.6% (inactive)
2,CC(CC(=O)N(C)C1CCCCC1)S(=O)(=O)c1ccc2c(c1)NC(=O)CO2 (stereo unspecified),-10.5% (inactive)
3,COc1ccc2[nH]c3c(c2c1)CCC/C3=N\N,-3.8% (inactive)
4,COc1ccc(/C=N/NC(=O)CSCc2ccc([N+](=O)[O-])cc2)cc1OC,-10.4% (inactive)
5,Cc1cccc(OCc2nnc(SCc3nc4ccccc4c(=O)[nH]3)o2)c1,-16.2% (inactive)
6,FC(F)(F)c1ccc(/C=N/NC(=S)NC2CCCCC2)cc1,-19.8% (inactive)
7,O=C(NC(=S)N(CCc1ccccc1)CCc1ccccc1)c1ccco1,97.6% (active)
8,Cc1ccc(S(=O)(=O)c2nc(-c3ccccc3F)oc2N2CC(C)OC(C)C2)cc1 (stereo unspecified),-20% (inactive)
9,CCn1cc(CNC(=O)c2ccc(OC3CCN(Cc4ccccn4)CC3)cc2)cn1,-0.8% (inactive)
10,Cn1cc(CNCc2ccc(OC(F)(F)F)cc2)c(-c2ccc3c(c2)OCCO3)n1,75.4% (active)
11,O=C(c1ccc(Br)cc1)C1CCc2occc2C1=O (stereo unspecified),-29.8% (inactive)
12,CC(C)CCOc1ccc(Cl)cc1CN1CCOCC1,-26.5% (inactive)
13,COc1cc(/C=C(/C#N)c2nc(-c3cc4ccccc4oc3=O)cs2)cc([N+](=O)[O-])c1O,6.6% (inactive)
14,COC(=O)c1cn(NC(=O)c2cc([N+](=O)[O-])ccc2F)c(=O)c2ccccc12,78% (active)
15,CCN(CC)c1ccc(/C=N/Nc2nc3ccccc3[nH]2)c(O)c1,11.9% (inactive)
16,Cc1ccc(N2C(=O)C3C(c4ccccc4)N4CCCN4C3(C)C2=O)cc1 (stereo unspecified),-27.5% (inactive)
17,O=c1oc2ccccc2cc1-c1cn2cccnc2n1,-55.7% (inactive)
18,Cc1ccc(C)c(NC(=O)CN(C)C(=O)CSC(C)C(=O)Nc2cc(C)on2)c1 (stereo unspecified),-0.8% (inactive)
19,CCCN(CCC)c1ccc(/C=C/c2ccc3cc(OCC)ccc3n2)cc1,-1.6% (inactive)
